Compound activity from PubChem BioAssay.
Compounds with a hit are over-represented: about 7.9% of the library has one in this group of screens.
MCF10A rerep: inducers of DNA re-replication in MCF 10A breast cells. MCF 10A DNA re-replication, Hoechst nuclear intensity, 48 h. Potency, µM (titrated, usually from 46.1 µM), for inactives: at the highest dose activity, positive = re-replication, usual class: activators. 350,000 tested, 2.9% active. AID 624296; further: % of control where 0% means no effect; nearly all actives have a fitted effect of over 50% in size
KB-3-1 cytotox: kills parental KB-3-1 adenocarcinoma cells; Potency, µM (titrated, usually from 46.1 µM), most hits filed as cytotoxic; 400,000 tested, 1.4% active; KB-3-1 viability, CellTiter-Glo ATP luminescence, 72 h; further: on the % scale 0 is the no-effect control and ±100 the full control effect; nearly all actives have a fitted effect of over 60% in size
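Using CellTiter-Glo luminescence, growth of non-resistant KB-3-1 adenocarcinoma cells is assessed 72 h after pin-tool compound addition at 37 °C. Normalized responses across the concentration series yield fitted curves.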
HT1080 IDH1KD tx: toxicity to HT-1080 IDH1 knockdown cells (counter line); HT-1080 IDH1 knockdown viability, ATP luminescence, 48 h; Potency, µM (series often up to 46.1 µM), without a hit: at the top dose activity, negative = toxicity, actives largely listed as cytotoxic; 360,000 tested, 2% active; AID 686971;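 further: 0% = DMSO wells and -100% = cell-free medium wells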
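Luminescent ATP read-out (CellTiter-Glo, 10 min at room temperature) after 48 h compound exposure at 37 °C gave viability of IDH1-knockdown HT-1080 cells. Activity was normalised to DMSO and cell-free wells, then fitted as concentration-response curves.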
KB-V1 cytotox: KB-V1 MDR subline cytotoxicity | KB-V1 MDR cells viability, CellTiter-Glo, 72 h | Potency, µM (top dose mostly 46.1 µM), usual class: cytotoxic | 400,000 tested, 3.4% active | AID 1347076; further: on the % scale 0 is the no-effect control and ±100 the full control effect; nearly all actives have a fitted effect of over 60% in size
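Compound-treated KB-V1 multidrug-resistant cells, 72 h, 37 degrees C; viability by CellTiter-Glo. Fitted qHTS curves give the values.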
HT1080-NT tox: kills 2HG-producing HT-1080-NT fibrosarcoma cells; AID 686970; Potency, µM (doses to about 46.1 µM), without a hit: top-dose activity, negative = less viability, most hits filed as cytotoxic; HT-1080-NT fibrosarcoma viability, CellTiter-Glo ATP luminescence, 48 h; 360,000 tested, 1.6% active;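 further: NT is the 2HG producing partner of a matched IDH1 knockdown line; 0% = DMSO-treated cells and -100% = media-only wells without cells; nearly all actives have a fitted effect of over 55% in size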
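HT-1080-NT; 750 cells/well; 5% FBS RPMI; 48 h compound, 37 degrees C; CellTiter-Glo luminescence; curve fitting and curve-class assignment.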
SW480 rereplic: induces DNA re-replication in SW480 colon adenocarcinoma cells; SW480 DNA re-replication, Hoechst DNA content imaging, 48 h; Potency, µM (series often up to 46.1 µM), for the others: top-dose re-replication activation, usual class: activators; 340,000 tested, 1.8% active; AID 624297; further: % of control where 0% means no effect; nearly all actives have a fitted effect of over 55% in size
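Treated cells incubate 48 hr (37 C, 5% CO2), are stained 40 min with Hoechst, and nuclear fluorescence is enumerated; a rise in nuclei with high DNA signal marks re-replication.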
The depositor's hits bear a star; i = inactive; ? = inconclusive; nt = no result given; ! = repeats disagree; [ ] = dose if it differs, or a comment. The call rests on the fitted dose curve; in most records, active means well fitted curve in the direction sought with a large enough effect; inconclusive means small, poorly fitted or top-dose-only effect, or another doubt; inactive means no such curve, though single readings can be large; an effect the other way counts as inactive or inconclusive. Potency means the concentration at half of the fitted maximal effect.

SMILES	MCF10A rerep	KB-3-1 cytotox	HT1080 IDH1KD tx	KB-V1 cytotox	HT1080-NT tox	SW480 rereplic
CC1=CC(C)(C)N2C(=O)C3(NCCc4c3[nH]c3ccccc43)c3cc(C)cc1c32 (centres undefined)	9%	?	15µM*	?	?	?
N#CCSc1nc(Nc2ccc3c(c2)OCO3)c2ccccc2n1	?	i	-22%	15µM*	?	1%
COC(=O)/C(=C\Nc1ccc(Cl)cc1Cl)NC(=O)c1ccc(Cl)cc1Cl	12µM*	?	?	?	?	19%
CCOC(=O)c1sc(N)c(C(=O)Nc2ccccc2OC)c1C	10µM*	?	7.3µM*	10µM*	?	16µM*
O=S(=O)(c1ccc2c(c1)nc(COc1ccc(Cl)cc1)n2CC1CCCO1)N1CCOCC1 (centres undefined)	10%	i	-1%	23µM*	3%	8%
CCCCn1c(=NC(C)=O)c(C#N)cc2c(=O)n3cccc(C)c3nc21	12µM*	?	-4%	i	4%	21µM*
Cc1cc(S(=O)(=O)NCC(C)C)ccc1OCC(=O)NCC1CCCO1 (centres undefined)	8%	i	3%	21µM*	7%	?
COc1ccc(CN(CC(=O)NCc2ccc(F)cc2)C(=O)CCC(=O)Nc2nccs2)cc1	-32%	i	?	i	-26%	-16%
N#Cc1c(-c2ccc(F)cc2)c(-c2ccc(F)cc2)nn(CCO)c1=O	5.8µM*	3.7µM*	8.2µM*	8.2µM*	6.5µM*	3.3µM*
COc1cc(C(=O)NC(=S)Nc2nc(-c3ccc(F)cc3)cs2)cc(OC)c1OC	-6%	?	-7%	i	-2%	-34%
COC(=O)c1ccc2[nH]c3cccc(/C(=C/c4ccccc4)c4ccccc4)c3c2c1	12µM*	?	?	?	?	1%
CCCN(C(=O)CCOc1ccc(C(C)(C)C)cc1)c1c(N)n(Cc2ccccc2)c(=O)[nH]c1=O	14%	i	-28%	i	-3%	-5%
CCc1c(C)nc(N)n2c(SCC(=O)Nc3ccccc3OC)nnc12	13%	i	31%	?	10%	-1%
COc1cc(C(=O)C(=O)N2CCN(c3ccccc3)CC2)cc(OC)c1OC	nt	21µM*	7.3µM*	?	?	nt
Cc1ccc(/C=N/NC(=O)CSc2nnc(-c3ccccc3)n2-c2ccc(Cl)cc2)o1	7%	i	4%	i	0%	-5%
COc1ccc(NC(=O)c2ccc(F)cc2)cc1S(=O)(=O)Nc1cc(C)ccc1Br	15µM*	?	?	4.6µM*	?	?
CC1CCC(NC(=O)C2CCN(C(=O)Nc3ccccc3)CC2)CC1 (centres undefined)	?	i	-9%	16µM*	0%	-1%
NCCO/C=C/[C@H](N)C(=O)O	4%	nt	nt	nt	nt	-8%
Cc1cc(C)c(C#N)c(SCC(=O)Nc2cc(C)on2)n1	?	i	-3%	8.2µM*	1%	?
Cc1ccccc1/C=N/NC(=O)c1sccc1C	5%	i	-17%	?	-22%	3%
Cc1cccn2c(=O)c3cc(C(=O)NC4CCCC4)c(=N)n(CC4CCCO4)c3nc12 (centres undefined)	9.2µM*	?	6%	?	-3%	?
COc1cc(NS(=O)(=O)c2ccc(C)cc2)c2ncccc2c1	24%	9.2µM*	?	?	-30%	3.7µM*
Cc1cc(N2C(=O)C(O)=C(C(=O)c3ccc(C)o3)C2c2cccc(Oc3ccccc3)c2)no1 (centres undefined)	26µM*	i	4%	i	1%	?
Cc1ccc(CN2CC(C(=O)Nc3ncccc3C)CC2=O)cc1 (centres undefined)	0%	i	13%	i	28%	0%
CCOC(=O)N1CCN(CC(=O)Nc2ccccc2C(=O)Nc2ccccc2)CC1	3%	i	13%	i	15%	-9%
SMILES	MCF10A rerep	KB-3-1 cytotox	HT1080 IDH1KD tx	KB-V1 cytotox	HT1080-NT tox	SW480 rereplic
COc1ccccc1CC(=O)NO	nt	nt	16%	nt	6%	nt
COC1OC2COC(c3ccccc3)OC2C(NC(C)=O)C1OC(C)=O (centres undefined)	nt	i	11%	i	13%	nt
COc1ccc2cc(CO)n(C)c2c1	?	i	11%	i	16%	25%
N=c1nc(-c2ccccc2)n(-c2ccccc2)s1	nt	i	nt	?	nt	nt
O=C(Nc1ccccc1)c1ccc(Cn2cc(C(F)(F)F)ccc2=O)cc1	13%	i	-1%	15µM*	?	1%
COC(=O)[C@]12CCCCC=C1N(Cc1ccc3c(c1)OCO3)C(=O)[C@H](CC(=O)NCc1ccccc1)C2	nt	i	-5%	?	0%	nt
CC1CCCN(C(=O)c2cccc(S(=O)(=O)Nc3cc(C(F)(F)F)ccc3Cl)c2)C1 (centres undefined)	?	i	21%	18µM*	-3%	-101%
O=C(CSc1nc2c([nH]c3ccccc32)c(=O)n1-c1cccc(C(F)(F)F)c1)N1CCc2ccccc21	nt	i	nt	?	nt	nt
O=C(CCN1C(=O)/C(=C\c2cccc(Br)c2)SC1=S)N1CCOCC1	12%	nt	-1%	nt	0%	?
COc1cc(NC(=O)CSc2nnc3c4ccccc4n(C)c3n2)cc(OC)c1OC	nt	nt	-12%	nt	2%	nt
Cc1ccccc1NS(=O)(=O)c1cc(C(=O)Nc2cccc([N+](=O)[O-])c2)ccc1C	?	?	21µM*	12µM*	?	-1%
Cc1ccc(C)c(CNS(=O)(=O)c2c(C)[nH]c(C)c2C(=O)N2CCCCC2)c1	0%	i	0%	i	4%	?
Cc1cc(O)c(C(C)C)cc1C1(c2cc(C(C)C)c(O)cc2C)OC(=O)c2ccccc21	9.2µM*	?	16µM*	?	8.2µM*	?
Cc1ccc(NS(=O)(=O)c2ccc(C(=O)N3CCN(S(=O)(=O)c4ccccc4)CC3)cc2)cc1	7%	?	-12%	?	-1%	26µM*
O=C(Nc1ccc(F)cc1Cl)c1cnc(N2CCOCC2)c2ccccc12	nt	i	nt	i	nt	nt
O=C(NCC(c1ccco1)N1CCc2ccccc21)C(=O)Nc1ccc(F)cc1F (centres undefined)	4.1µM*	4.6µM*	?	4.1µM*	?	?
O=C(NC1CCCc2ccccc21)C1CCN(S(=O)(=O)c2cccc(C(F)(F)F)c2)CC1 (centres undefined)	8%	i	-22%	23µM*	-2%	?
O=C1C(C=NCc2ccncc2)=C(O)c2ccccc21	0%	i	-9%	i	-2%	-8%
O=C1c2ccccc2C(=O)c2c(NCc3cccnc3)cccc21	12%	i	16%	8.2µM*	20%	2%
Cc1nc(SCC(=O)N2CCN(c3ccccc3)CC2)c2oc3ccccc3c2n1	?	i	3%[9.24 µM]	21µM*	-20%	-6%
O=C1C2C3C=CC(C3)C2C(=O)N1CCCCCCN1C(=O)C2C3C=CC(C3)C2C1=O (centres undefined)	11%	?	-2%	18µM*	8%	-2%
Cc1ccc(NC(=O)C2SC(=Nc3ccccc3)C(C(=O)Nc3ccc(Cl)cc3)=C2N)cc1 (centres undefined)	21µM*	i	-26%	i	-22%	-8%
